Compound activity (PubChem)
A selection: hits, their analogues and other compounds. The true share with any hit is near 7.8%.
Vaccinia Venus – vaccinia inhibition (Venus reporter); Vaccinia virus Venus reporter expression, fluorescence; Potency, µM (highest dose often 36.5 µM), inactives show at the highest dose activity change, negative = inhibition, actives largely listed as inhibitors; 0.46% of 330,000 active; calls by dose curve; tested in A549 cells; further: potency means the concentration at half of the fitted maximal effect; nearly all actives have a fitted effect of over 30% in size
HCV inh – HCV inhibition. Huh7.5.1 HCVcc-Cre infection, luciferase reporter, 44 h. 3.4% of 340,000 active. Potency, µM (series often up to 41.8 µM), inactives show top-dose activity change, negative = inhibition, usual class: inhibitors. AID 651820; active means well fitted inhibition curve with a large enough effect; inconclusive means small, poorly fitted or top-dose-only effect, or another doubt; inactive means no such curve, though single readings can be large or run the other way; further: potency means the concentration at half of the fitted maximal effect
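Infectious HCV cell culture screen: compound-treated cells (1,000/well, pre-plated 4 h) are infected with HCVcc-Cre at roughly 0.5 moi and grown 44 h. Infection is quantified by luciferase signal after 15 min substrate incubation at room temperature.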
HCMV antiviral – inhibitors of human cytomegalovirus. activity change, negative = inhibition, % at 57.5 µM. AID 1259415. HFF cells, HCMV-luciferase reporter, 72 h; active compounds read low. 4.5% of 410,000 active; in the data active means activity change below about -60%; inconclusive means no clear call, values can overlap the other calls; inactive means above about -39%
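Steps: HFFs plated, 16 h 37C; compounds added; HCMV-luciferase added to MOI 1 PFU/cell; 72 h 37C; OneGlo reagent, 5 min room temperature; luminescence read, normalized to controls.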
MARV entry inh – inhibitors of Marburg virus binding or cell entry; Marburg virus pseudotyped entry inhibition, cell reporter; Potency, µM (top dose mostly 37.8 µM), for inactives: at the highest dose activity change, negative = inhibition, usual class: inhibitors; 1.8% of 300,000 active; calls by dose curve; tested in HEK293 cells; further: potency means the concentration at half of the fitted maximal effect
VACV mCherry inh – vaccinia inhibition (mCherry reporter) | 0.63% of 310,000 active | Vaccinia virus mCherry reporter infection, fluorescence | Potency, µM (series often up to 36.5 µM), inactives show at the highest dose activity change, negative = inhibition, hits mostly inhibitors; calls by dose curve; tested in A549 cells; further: potency means the concentration at half of the fitted maximal effect; nearly all actives have a fitted effect of over 35% in size
Lassa entry inh – blocks Lassa virus binding to or entry into cells; Lassa virus pseudotype entry inhibition, cell reporter; Potency, µM (top dose mostly 37.9 µM), inactives show top-dose activity change, negative = inhibition, usual class: inhibitors; 1.2% of 300,000 active; calls by dose curve; tested in HEK293 cells; further: potency means the concentration at half of the fitted maximal effect; nearly all actives have a fitted effect of over 50% in size
* hit, by the source's call; i = inactive; ? = inconclusive; . = no result shown; [ ] = remark or other dose. On the % scale 0 is the no-effect control and ±100 the full control effect.

SMILES	Vaccinia Venus	HCV inh	HCMV antiviral	MARV entry inh	VACV mCherry inh	Lassa entry inh
Cc1ccc(NC(=O)C2CCCN(S(=O)(=O)c3cccc4cccnc34)C2)c(C)c1 (centres undefined)	-4%	.	-9	-10%[46.1 µM]	-7%	?
Cc1cc(C(=O)Cn2nc(C(=O)O)c3ccccc3c2=O)c(C)n1CCc1ccc(F)cc1	-20%	-11%	-32	5.6µM*	-20%	?
Cc1ccccc1CN1CCc2nc(Nc3ccc4c(c3)OCCO4)ncc2C1	-18%	.	-15	.	-29%	?
COc1ccc(CC(=O)Nc2cccc(S(=O)(=O)N3CCOCC3)c2)cc1OC	.	3.5µM*	-66*	.	.	.
CCOc1ccc2c(c1)-c1c(ssc1=S)C(C)(C)N2C(=O)c1ccco1	-20%	10µM*	-5	5.2µM*	?	?
Oc1ccc(Cl)cc1-c1cc(-c2ccccc2)n[nH]1	?	10µM*	47	.	?	.
CC(C)(C)C(=O)Nc1ccc(S(=O)(=O)NC2=NCCCCC2)cc1	.	7%	0	.	.	.
CCCOc1ccc(-c2nonc2NC(=O)c2cc(OC)c(OC)c(OC)c2)cc1OCCC	-19%	.	-76*	-19%[46.1 µM]	-4%	-20%[46.1 µM]
Cn1cc(-c2cc3cnc(Nc4cccc(NS(C)(=O)=O)c4)cc3n2Cc2ccccc2)cn1	.	.	-88*	.	.	.
Cc1cc(C)c2c(CC(=O)N3CCN(c4cccc(Cl)c4)CC3)coc2c1	6%	.	-8	?	-6%	-3%[46.1 µM]
Cc1[nH]c2ccccc2c1C(=O)CSC(=S)N1CCN(C)CC1	.	-24%	-62*	.	.	.
COc1ccc(CN2CCN(C(C)=O)CC2)cc1OC1CCN(C(=O)c2ccc3[nH]c(C)c(C)c3c2)CC1	2%	.	.	.	-10%	.
COc1cc(O)ccc1CN1CCc2nnc(C(C)NC(=O)c3cc(F)ccc3F)n2CC1 (centres undefined)	-10%	.	.	.	i	.
O=C(Nc1nc(-c2ccccn2)cs1)c1ccc(Br)s1	.	2.2µM*	-99*	?	.	?
Oc1ccc(Br)cc1-c1cc(-c2ccccc2F)[nH]n1	.	?	130	-11%	.	24%
NC(N)=N/N=C(\N=Nc1ccccc1)c1ccc(Cl)cc1	?	?	207	?	?	16µM*
O=C(Nc1ccccc1)c1cc2ccccc2o1	-26%	-4%	100	?	-29%	10µM*
Cc1c(-c2cccc(NC(=O)c3ccc(F)c(F)c3)c2)nc2ncccn12	-12%	.	-11	.	-16%	14%[46.1 µM]
Cc1cccc(OCCN2CSC(=S)N(C)C2)c1	-15%	11%	-2	-27%	-20%	-15%
COc1cc(C2CC(=O)N(Cc3cccc(F)c3)c3ccccc3S2)cc(OC)c1OC (centres undefined)	-26%	.	-95*	-13%[46.1 µM]	-30%	.
O=C(Nc1nc(-c2cc3ccccc3oc2=O)cs1)c1ccco1	-12%	-5%	-63*	.	-6%	.
COc1cc(OC)c2c(-c3cccc(-c4ccc(OC)c(OC)c4)c3)cc(=O)oc2c1	?	?	-30	.	-25%	.
CC(C)(C)C(=O)Nc1ccc(-c2nc3ccccc3s2)cc1	-7%	.	-103*	?	-8%	?
Cc1ccc(C)c(N2CCN(C(=O)CCCOc3cc(=O)n(C)c4ccccc34)CC2)c1	.	10µM*	56	?	.	?
CC(C)(C)/C(O)=C(/C#N)c1nc2ccccc2[nH]1	.	?	-18	-29%	.	23%
SMILES	Vaccinia Venus	HCV inh	HCMV antiviral	MARV entry inh	VACV mCherry inh	Lassa entry inh
Cc1onc(NC(=O)CSCC(=O)O)c1Br	2%	5%	-73*	7%[46.1 µM]	-3%	-15%[46.1 µM]
Cc1cc(=O)n2[nH]c(-c3ccc(C(C)(C)C)cc3)cc2n1	.	10µM*	-63*	?	.	?
O=C(NCc1ccc(Cl)cc1)NC1COc2ccccc2C1 (centres undefined)	-9%	.	-10	.	-10%	-1%[46.1 µM]
CCCCN1CC(c2nc3ccccc3n2CCCCOc2c(C)cccc2C)CC1=O (centres undefined)	-19%	.	-18	0%[46.1 µM]	i	14%[46.1 µM]
Cc1ccc(NC(=O)CSc2nc(N)c3c4c(sc3n2)CSC(C)(C)C4)cc1	?	11µM*	33	?	-7%	21µM*
COc1cccc(C(=O)NCCSc2c(-c3ccc(F)cc3)[nH]c3ccccc23)c1OC	-16%	.	-25	?	-11%	?
CC(C)Cn1c(-c2ccc(S(=O)(=O)N3CCCC3)cc2)csc1=Nc1ccccc1	-1%	.	-37	-28%[46.1 µM]	-13%	?
O=C(NCc1ccccc1)Nc1cccn(Cc2c(F)cccc2Cl)c1=O	.	?	-74*	.	.	.
C=CCc1c(C)nc2nc(SCC(=O)Nc3ccc(OCC)cc3)nn2c1C	-6%	.	-5	.	-12%	-5%[46.1 µM]
C[N+]1(C)CC2=Cc3ccccc3CC2C1 (centres undefined)	-21%	4%	?	6%[46.1 µM]	-1%	6%[46.1 µM]
CCOc1ccc2c(c1)sc(N)[n+]2Cc1cc(C)cc2cccnc12	-25%	?	-12	?	?	?
O=C(c1ccco1)N1CCN(c2nc(C(F)(F)F)nc3c2nnn3Cc2ccccc2)CC1	.	4µM*	-76*	?	.	?
O=C(NCCSCc1c(F)cccc1Cl)C1CCN(S(=O)(=O)Cc2ccccc2)CC1	1%	.	14	2%[46.1 µM]	-1%	12%[46.1 µM]
CCn1c(NCc2c[nH]c3ccccc23)nc2ccccc21	-14%	-25%	44	11µM*	-30%	-9%
Cc1ccc(N(CC(=O)NCc2ccc(OC(C)C)cc2)S(=O)(=O)N(C)C)cc1	-16%	.	-4	.	-20%	5µM*
CCOC(=O)C1=C(C)N=C2c3ccccc3C(=O)C2C1c1ccc(Cl)cc1 (centres undefined)	-22%	16µM*	-80*	?	-20%	?
O=C(OCc1ccccc1)c1cc(S(=O)(=O)N2CCCCC2)ccc1N1CCOCC1	-16%	?	-23	?	-2%	?
Cc1ccc(C(=O)OCC(=O)N2c3ccccc3NC(=O)C2(C)C)cc1S(=O)(=O)N1CCCCC1	7%	?	-14	?	i	0%[46.1 µM]
Clc1cccc(N/N=C/c2ccc(N3CCOCC3)s2)c1	-3%	6%	-83*	17%	-9%	4%
COc1cccc(CC2(CO)CCCN(Cc3[nH]c4ccc(C)cc4c3C)C2)c1 (centres undefined)	?	?	-12	.	11µM*	.
